Measurements: PubChem BioAssay AID1347383 (Zoeller Lab, School of Medicine, Boston University, 2020)
The source made the active and inactive calls.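 The calls were made as follows: active = cell survival after UV exposure 2 SD above solvent-only control wells at 10 µM, confirmed on one or two repeats; inactive = the rest.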

Assay: cell survival after pyrene fatty acid photosensitization – ZR-82 cells, Analyticon library, screen 2, phospholipid biosynthesis inhibitor project, primary screen (AID 1347383);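 also: survival reflects blocked phospholipid synthesis cutting uptake of the phototoxic fatty acid; compound and fatty acid exposure 3 h then viability read next day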
Settings: ZR-82 CHO cells, pyrene-fatty acid UV killing, CellTiter Blue; at 10 µM; peroxisome-deficient CHO-K1 variant; with DGAT-1, DGAT-2 and ACAT inhibitors

| Structure (SMILES) | outcome |
| --- | --- |
| Cc1c(O)cc2c(c1O)C(=O)[C@@H](O)[C@H](c1ccc(O)c(O)c1)O2 | inactive |
| COc1ccc(/C=C/C(=O)O)cc1O | inactive |
| CC[C@H](C)C(=O)O[C@H]1C[C@@H](C)C=C2C=C[C@H](C)[C@H](CC[C@@H]3C[C@@H](O)CC(=O)O3)[C@H]21 | inactive |
| C=C1CCC2[C@@](C)(CO)CCC[C@]2(C)[C@H]1CC/C(C)=C/CO (some centres not stated) | inactive |
| CS/C=C/C(=O)O[C@@H]1CCC2=CC(=O)C(=C(C)C)C[C@]2(C)[C@H]1C | inactive |
| CN(/C=C\c1ccccc1)C(=O)/C=C/c1ccccc1 | inactive |
| CCOC(=O)C1C(=O)C(=O)Nc2ccccc21 (configuration not stated) | inactive |
| O=C(c1cccc(O)c1)c1c(O)cc(O)cc1O | inactive |
| C=C1CCc2occ(C)c2[C@H]2[C@H]1[C@@]13O[C@@]1(C[C@@H](C)[C@H]3OC(C)=O)[C@H]1O[C@@]21C | inactive |
| O=C1NC(Cc2ccccc2)C(=O)N2CCCC12 (configuration not stated) | inactive |
| COc1cc(C2CC(=O)c3c(O)cc(O)cc3O2)ccc1O (configuration not stated) | inactive |
| C/C=C(/C)C(=O)Oc1c(OC)c(OC)cc2c1-c1c(cc(OC)c(OC)c1OC)C[C@](C)(O)[C@@H](C)C2 | inactive |
| C=C1C[C@]23C[C@H]4C5[C@]6(C)CC(=O)C[C@]57C(C2C(O)[C@H]1C(O)C37)N4C6 (some centres not stated) | inactive |
| COc1c2cccc(C)c2c(C=O)c2c(COC(C)=O)coc12 | inactive |
| COc1ccc(-c2coc3cc(O)ccc3c2=O)cc1O | inactive |
| COc1c(OC)c(OC)c2c(c1OC)c(=O)c1ccccc1n2C | inactive |
| COc1cc(CCc2ccccc2)cc(O)c1C/C=C(\C)CCC=C(C)C | inactive |
